The text below walks through data of PubChem BioAssay AID1224904 (Broad Institute, 2016).

Among all 37,000 compounds or so, about 290 (0.78%) were called active. Roughly 10% stayed inconclusive and do not appear here.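 Rule for the calls: active = mean inhibition of at least 10% in the main channel, exceeding the control channel by a set limit; inconclusive = inhibition of 10% or more but channel gap under a set limit; inactive = mean inhibition below 10%.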 Many of the other results were omitted from the sample, so actives are more common in it than they were.

The assay can be described thus: inhibitors of DUX4-driven ZSCAN4 reporter expression, primary screen, 293T cells, Gaussia and Italica luciferase (AID 1224904).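 For activity change, negative = inhibition: 0% = median of neutral control wells and -100% = median of positive control wells.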 The following applies: 293T-iDUX4 ZSCAN4-Gaussia luciferase reporter, 24 h, stronger effect = lower value, concentration not given here; for Gaussia minus Italica difference: measured here: selective DUX4 reporter inhibition. A general note: In a reporter assay the amount or activity of a reporter protein is the signal.

Setting [1] is: measured here: Italica tet-on control reporter.

For the molecule `CC(C)[C@@H]1COCc2cnnn2CCC[C@H](C)C(=O)N1`, the activity change, negative = inhibition is -1.36% (inactive) and the Gaussia minus Italica difference was -0.347%. Moreover, the activity change, negative = inhibition under setting [1] worked out at -1.01%.
The corresponding values for `CC(C)CC#Cc1ccc([C@@H]2[C@@H](CO)N3C(=O)CN(C(=O)c4cnccn4)C[C@@H]23)cc1` are -2.25% (inactive), -6.63% and 4.38%.
On the same counts, the results for `COCC(=O)Nc1ccc2c(c1)C(=O)N(C)[C@@H]1CC[C@H](CC(=O)NCCc3ccccc3)O[C@@H]1CO2` are 0.635% (inactive), -4.5% and 5.13%.
On the same counts, the results for `CCN(C[C@@H]1[C@@H](c2ccccc2)[C@H](CO)N1C(C)=O)C(=O)NC(C)C` are -4.96% (inactive), -3.89% and -1.07%.
As for `O=C(c1ccncc1)N1CC2(C1)[C@@H](c1ccccc1)[C@H](CO)N2C(=O)c1ccncc1`, the activity change, negative = inhibition was 9.03% (inactive) and the Gaussia minus Italica difference is 8.26%. For the same molecule, the activity change, negative = inhibition under setting [1] is 0.77%.
On the same counts, the results for `COc1ccc(NC(=O)N2C[C@H](O)COC[C@@H]3O[C@@H](CC(=O)NCc4ccccc4OC)CC[C@H]32)cc1` are 2.52% (inactive), -0.496% and 3.01%.
The corresponding values for `COc1ccc2c3c(n(C)c2c1)[C@H](CO)N(Cc1ccccc1F)CC31CN(C(=O)C2CCC2)C1` are 6.19% (inactive), 2.45% and 3.73%.
On the same counts, the results for `O=C(C[C@@H]1C[C@H]2c3cc(NC(=O)Nc4ccccc4F)ccc3O[C@H]2[C@@H](CO)O1)NCc1ccncc1` are -1.77% (inactive), -2.32% and 0.554%.
As to `CCC(=O)Nc1ccc2c(c1)C(=O)N(C)C[C@H](OC)[C@@H](C)CN(Cc1nccs1)[C@H](C)CO2`, the activity change, negative = inhibition was -5.35% (inactive) and the Gaussia minus Italica difference is -10%. Besides, the activity change, negative = inhibition under setting [1] stood at 4.67%.
As for `CCCNC(=O)N(C)C[C@H]1Oc2ncc(-c3ccc(C(=O)N(C)C)cc3)cc2C(=O)N([C@@H](C)CO)C[C@@H]1C`, the activity change, negative = inhibition is -0.44% (inactive) and the Gaussia minus Italica difference is -6.14%. The activity change, negative = inhibition under setting [1] is 5.7%.
`COc1cc(CN2CC3(CN(S(=O)(=O)c4cn(C)cn4)C3)c3c(n(C)c4cc(OC)ccc34)[C@H]2CO)cc(OC)c1`: the activity change, negative = inhibition was -2.88% (inactive) and the Gaussia minus Italica difference was -2.57%. The activity change, negative = inhibition under setting [1] was -0.316%.
On the same counts, the results for `Cc1ccccc1S(=O)(=O)Nc1ccc2c(c1)C(=O)N(C)[C@@H]1CC[C@@H](CC(=O)O)O[C@@H]1CO2` are -2.51% (inactive), -1.73% and -0.782%.
On the same counts, the results for `O=C1CCC(=O)N[C@H](c2ccccc2)C/C=C\CCN1` are -2.86% (inactive), 0.183% and -3.05%.
The corresponding values for `CN(C)CC#Cc1ccc([C@@H]2[C@H](CO)N3CCCCN(C(=O)Nc4ccc(F)cc4)C[C@@H]23)cc1` are 15.2% (inactive), 10.1% and 5.12%.
As to `COc1ccccc1NC(=O)N[C@H]1C=C[C@H](CC(=O)N[C@@H](C)c2ccccc2)O[C@H]1CO`, the activity change, negative = inhibition was -2% (inactive) and the Gaussia minus Italica difference came out at -0.906%. Under setting [1], the activity change, negative = inhibition was -1.1%.
The corresponding values for `O=C(Nc1cccc(F)c1)N1CC(=O)N2[C@H](CO)[C@H](c3ccc(C#CC4CC4)cc3)[C@@H]2C1` are 2.91% (inactive), 14.6% and -11.7%.
Regarding `CS(=O)(=O)N1C[C@@H](O)COC[C@@H]2O[C@H](CC(=O)NC3Cc4ccccc4C3)CC[C@H]21`, the activity change, negative = inhibition is 6.74% (inactive) and the Gaussia minus Italica difference was 9.82%. Moreover, under setting [1], the activity change, negative = inhibition was found to be -3.08%.
The corresponding values for `C[C@@H]1CN([C@@H](C)CO)C(=O)c2c(c3ccccc3n2C)-c2ccccc2CO[C@H]1CN(C)C(=O)C1CC1` are 7.74% (inactive), -6.9% and 14.6%.
For `CN1c2ccc(-c3ccccc3F)cc2[C@@H]2[C@@H](CCN2C(=O)CN2CCOCC2)[C@H]1CO`, the activity change, negative = inhibition is 0.948% (inactive) and the Gaussia minus Italica difference was -8.96%. Under setting [1], the activity change, negative = inhibition was 9.9%.
In the case of `C[C@@H]1CN([C@@H](C)CO)C(=O)c2c(c3ccccc3n2C)-c2ccccc2CO[C@@H]1CN(C)S(=O)(=O)c1cccs1`, the activity change, negative = inhibition was 10.1% (inactive) and the Gaussia minus Italica difference was found to be 5.19%. In addition, under setting [1], the activity change, negative = inhibition is 4.92%.
Consider `C/C=C/c1ccc([C@H]2[C@@H](CO)N(S(C)(=O)=O)[C@@H]2CN(C)C(=O)CC)cc1`, for which the activity change, negative = inhibition was -5.98% (inactive) and the Gaussia minus Italica difference is -2.63%. Under setting [1], the activity change, negative = inhibition is -3.34%.
The corresponding values for `C[C@H]1CN([C@@H](C)CO)C(=O)c2c(c3ccccc3n2C)-c2ccccc2CO[C@H]1CN(C)Cc1ccc2c(c1)OCO2` are 3.62% (inactive), 4.06% and -0.444%.
On to `CN1C(=O)c2cc(NC(=O)c3ccc(F)cc3)ccc2OC[C@H]2O[C@H](CC(=O)N3CCOCC3)CC[C@@H]21`, for which the activity change, negative = inhibition is 1.69% (inactive) and the Gaussia minus Italica difference is 9.5%. The activity change, negative = inhibition under setting [1] is -7.81%.
The corresponding values for `O=C(C[C@@H]1CC[C@@H]2[C@H](COC[C@H](O)CN2S(=O)(=O)c2ccc(F)cc2)O1)NCc1ccc(Cl)c(Cl)c1` are -7.18% (inactive), 5.22% and -12.4%.
On the same counts, the results for `CO[C@H]1CN(C)C(=O)c2ccc(NC(=O)c3cccc(F)c3)cc2OC[C@@H](C)N(C(C)=O)C[C@@H]1C` are 1.79% (inactive), -0.333% and 2.12%.
On the same counts, the results for `O=C(C[C@@H]1CC[C@H]2[C@@H](COC[C@@H](O)CN2Cc2nccs2)O1)NCc1ccc(-c2ccccc2)cc1` are -5.3% (inactive), 6.63% and -11.9%.
As to `COCC(=O)N[C@@H]1C=C[C@@H](CC(=O)N2CCCCC2)O[C@@H]1CO`, the activity change, negative = inhibition is 6.06% (inactive) and the Gaussia minus Italica difference worked out at 7.14%. Under setting [1], the activity change, negative = inhibition was -1.08%.
